Publication PMC4552634, “A New Set of Chemical Starting Points with Plasmodium falciparum Transmission-Blocking Potential for Antimalarial Drug Discovery” (PLoS ONE, 2015)
Read-outs that look alike come from different tables or passages of the source. The whole screen tested about 13,000 compounds, of which about 3,200 (25%) showed an effect of 50% or more. The list shows a part of the results.

System: P. falciparum stage V gametocytes
Set-up: BacTiter-Glo ATP luminescence viability of purified stage V gametocytes in 384-well plates, per cent inhibition versus DMSO
Settings: 48 h, 5 µM, inhibitor

SMILES | % Inhibition [%] | % Inhibition (% Inhibition) [%]
O=C(Nc1ccc(Cn2ncc(N3CCCNCC3)c(Cl)c2=O)cc1)Nc1ccc(-c2ccccc2)cc1 [TCMDC-141927] | – | -25.81
Cc1nnsc1C(=O)Nc1ccc(-c2cccc(-c3nc4ccc(F)cc4[nH]3)c2)cc1 [TCMDC-137080] | -15.9 | –
CCN(CC)Cc1cc(Nc2c3ccc(Cl)cc3nc3cccc(OC)c23)ccc1O [TCMDC-139222] | 106.6 | –
Cc1ccc(O)c(-c2cc(C(=O)Nc3ccc(S(=O)(=O)N4CCCC(C)C4)cc3)[nH]n2)c1 (stereo not shown) [TCMDC-125202] | -32.7 | –
Cc1cccn2c(=O)c3cc(C(=O)NCCc4ccccc4)c(=N)n(CCCOC(C)C)c3nc12 [TCMDC-125410] | 68.18 | –
COc1ccc(CN2CCC(NCc3cccc(C(F)(F)F)c3)CC2)cc1 [TCMDC-141652] | 21.67 | –
Cc1c[nH]c2cc(/C=C/C(=O)NC3CCC(CCN4CCc5ccc(C#N)cc5CC4)CC3)ccc12 (stereo not drawn) [TCMDC-139663] | 21.27 | –
Cc1csc(-c2nonc2NC(=O)COc2ccccc2C(C)C)n1 [TCMDC-125014] | -9.384 | –
C=CCCCNCC(NCCCNc1cc(=O)c2ccccc2[nH]1)c1cc(Br)cc(Br)c1 (stereo not shown) [TCMDC-140371] | -52.81 | –
CCn1ccc2c(N3CCCCS3(=O)=O)cc(C(=O)N[C@@H](Cc3ccccc3)[C@H](O)CNC(C)(C)CCCC(C)C)cc21 [TCMDC-135311] | 61.66 | –
Cc1cccc2[nH]c(-c3cccc(-c4cccc(NC(=O)c5cnn6cccnc56)c4)c3)nc12 [TCMDC-136867] | -0.6551 | –
CC(C(=O)NC1CCN(c2ccnc(Nc3ccc(F)cc3)n2)C1)c1ccc(Cl)cc1 (stereo not drawn) [TCMDC-133596] | 19.11 | –
O=S(=O)(NCCN1CCCC1)c1ccc(-c2cccc(CNC3Cc4ccccc4C3)c2)s1 [TCMDC-132217] | 90.5 | –
Cc1csc(-c2ncc(OC[C@@H](N)Cc3ccccc3)cc2-c2ccc3n[nH]c(C)c3c2)c1 [TCMDC-136087] | -8.857 | –
CC1CCN(CC[C@H]2CCCN2S(=O)(=O)c2cccc(NC(=O)c3ccc(-c4ccccc4)cc3)c2)CC1 [TCMDC-141076] | -81.19 | –
CC[C@H]1CN2CC[C@H]1C[C@H]2[C@H](OC(=O)c1ccccc1)c1cc(C#N)nc2ccc(OC)cc12 [TCMDC-138208] | 28.19 | –
COc1ccc2nccc(N(C)CC3(O)CCC(NCc4ccc5c(n4)NC(=O)CS5)CC3)c2n1 (stereo not shown) [TCMDC-134496] | 10.91 | –
O=C(Nc1ccc([N+](=O)[O-])cc1)Nc1cc(OCC(F)(F)F)cc(OCC(F)(F)F)c1 [TCMDC-124533] | 87.27 | –
COc1cccc(CN(C(=O)Nc2ccccc2F)[C@H]2C[C@H]3C(=O)Nc4cc(F)ccc4C(=O)N3C2)c1 [TCMDC-134304] | 17.59 | –
CC(NC(=O)c1ccc(O)c(-c2ccc(Cl)c(Cl)c2)c1)C(=O)NCCN1CCCC1 (stereo not shown) [TCMDC-140827] | -9.232 | –
COc1ccc(C=C2SC(=N)N(c3ccccc3OC)C2=O)cc1 [TCMDC-124486] | 37.63 | –
CN(CC1CCC(NC(=O)/C=C/c2ccc(Cl)c(Cl)c2)CC1)C1CCC(c2c[nH]c3ccccc23)CC1 (stereo not drawn) [TCMDC-140213] | -15.26 | –
Cc1cccc(Cn2nc(-c3ccccc3)c(N3CCCCC3)cc2=O)c1 [TCMDC-125526] | -20.8 | –
CC1CCc2sc(-c3nnc(SC(C)C(=O)NC4CC4)o3)cc2C1 (stereo not shown) [TCMDC-124866] | 6.4 | –
CCCCNCc1ccc(-c2nc(CN(Cc3ccc(Cl)c(Cl)c3)C(=O)CN(C)C)cs2)cc1 [TCMDC-141703] | 68.39 | –
Cc1nn(CC(O)Cn2c3ccc(Br)cc3c3cc(Br)ccc32)c(C)c1Br (stereo not drawn) [TCMDC-124164] | 72.64 | –
CN1CCCc2ccc(NC(=O)Nc3ccc(-c4ccccc4)cc3)cc2C1 [TCMDC-133730] | -3.95 | –
Cc1cc(C(=O)N[C@H]2CCN(Cc3ccc(OCCCN(C)C)cc3)C2)ccc1Br [TCMDC-140368] | 17.03 | –
